Experimental data taken from PubChem BioAssay (Tox21).
Records with an inconclusive call do not appear. A number with no mark means an inactive call. Active and inactive are the calls of the source. The call rests on the fitted dose curve.
On the % scale 0 is the no-effect control and ±100 the full control effect.

Experiment: qHTS assay for small molecule agonists of the p53 signaling pathway (AID 651631); further: nearly all actives have a fitted effect of over 15% in size
Details: HCT-116 p53RE-bla reporter, beta-lactamase FRET ratio, 16 h; series mostly up to 73.3 µM; activation: at the top concentration
Text: U.S. Tox21 Program National Center for Advancing Translational Sciences [NCATS] NIH Chemical Genomics Center [NCGC] U.S. Environmental Protection Agency [EPA] National Institutes of Environmental Health Sciences [NIEHS] National Toxicology Program [NTP] U.S. Food and Drug Administration [FDA] Tox21 Assay Overview: p53, a tumor suppressor protein, is activated following cellular insult, including DNA damage and other cellular stresses. The activation of p53 regulates cell fate by inducing DNA repair, cell cycle arrest, apoptosis, or cellular senescence. The activation of p53, therefore, is a good indicator of DNA damage and other cellular stresses. The CellSensor p53RE-bla HCT-116 cell line (Invitrogen) contains a stably integrated beta-lactamase reporter gene under control of the p53 response elements. The activation of the reporter gene under culture conditions can be detected by fluorescence intensity. This cell line was used to screen the Tox21 compound library in a 1536-well plate format and to identify agonists that activate the p53 signaling pathway.
Tox21 Assay Protocol Summary: The p53RE-bla cells were dispensed at 4,000 cells/5 ul/well in 1536-well black wall/clear bottom plates using a Multidrop dispenser. After the assay plates were incubated at a 37 C/5% CO2 incubator for 5 hours, 23 nL of compounds dissolved in DMSO, positive controls or DMSO only was transferred to the assay plate by a pin tool. The plates were incubated at 37 C for 16 hours. After 1 uL of LiveBLAzerTM B/G FRET substrate was added using a Flying Reagent Dispenser, the plates were incubated at room temperature for 2 hours, and fluorescence intensity was measured by an Envision plate reader.
With `C=C(C)C(=O)OCC1CCCO1` (stereo not given) the “activation” value was -1.69%.
With `CCC(C)(CCCC(C)C)OC(C)=O` (stereo not given) the “activation” value was -0.98%.
In the case of `CCCCCCCCCCCCCCC(=O)O`, the “activation” value is reported as 3.55%.
In the case of `CC(=O)N1C[C@H](O)C[C@H]1C(=O)O`, the “activation” value is reported as 3.27%.
In the case of `CNCCO`, the “activation” value is reported as -1.56%.
For `NC(=O)N1c2ccccc2CC(=O)c2ccccc21`, the “activation” value was 5.77%.
In the case of `CCOC(=O)COc1cc(-n2ncc(C(F)(F)F)c(C)c2=O)c(F)cc1Cl`, the “activation” value is reported as -2.44%.
With `Clc1cc(Cl)c(Cl)nc1Cl` the “activation” value was 2.27%.
In the case of `CCN(C=O)CC`, the “activation” value is reported as -3.2% [at 95.1 µM].
In the case of `CN(C)C(=O)Oc1ccc[n+](C)c1`, the “activation” value is reported as -1.88%.
With `C=COCC1CCC(COC=C)CC1` (stereo not given) the “activation” value was 2.98%.
With `Cc1ccc(C(=O)Nc2ccc(S(=O)(=O)O)c3cc(S(=O)(=O)O)cc(S(=O)(=O)O)c23)cc1NC(=O)c1cccc(NC(=O)Nc2cccc(C(=O)Nc3cc(C(=O)Nc4ccc(S(=O)(=O)O)c5cc(S(=O)(=O)O)cc(S(=O)(=O)O)c45)ccc3C)c2)c1` the “activation” value was -1.71%.
In the case of `c1ccc(Cc2ccccc2)cc1`, the “activation” value is reported as 4.1%.
In the case of `CCCCCCCCCCCCCCCCCCO`, the “activation” value is reported as -3.51%.
For `Clc1cc(Cl)cc(Cl)c1`, the “activation” value was -2.64%.
With `O=C(O)CNC(=O)c1ccc(CO)o1` the “activation” value was -1.37%.
In the case of `CCOC(=O)COC(=O)c1ccccc1C(=O)OCC`, the “activation” value is reported as 1.16%.
With `O=C(O)c1cc(C(=O)O)cc(C(=O)O)c1` the “activation” value was 0.518% [at 95.1 µM].
For `CN(C)CCCN(C)CCCN(C)C`, the “activation” value was 1.89%.
In the case of `OCCc1ccccn1`, the “activation” value is reported as 2.26%.
With `CCOC(=O)CCC(=O)OCC` the “activation” value was -2.49%.
In the case of `Nc1ccccn1`, the “activation” value is reported as -4.87%.
For `CCCCCCC1CCC(=O)O1` (stereo not given), the “activation” value was -2.12% [at 95.1 µM].
For `CC(C)C1CCC(O)CC1` (stereo not given), the “activation” value was 0.787%.
In the case of `CN1[C@@H]2CC[C@H]1CC(OC(=O)C(O)c1ccccc1)C2` (stereo not given in full), the Potency is reported as “inactive”.
With `O=C(O)CC(C(=O)O)S(=O)(=O)O` (stereo not given) the “activation” value was -3.65%.
For `CCCc1nn(C)c2c(=O)[nH]c(-c3cc(S(=O)(=O)N4CCN(C)CC4)ccc3OCC)nc12`, the “activation” value was -2.88%.
With `O=C(O)CCSCCC(=O)O` the “activation” value was -0.51%.
In the case of `CCOC(=O)C1=NOC(c2ccccc2)(c2ccccc2)C1`, the “activation” value is reported as 2.19%.
For `COc1cc(C(=O)NCc2ccc(OCCN(C)C)cc2)cc(OC)c1OC`, the “activation” value was -3.56% [at 34.7 µM].
For `CCN[C@@H]1C[C@H](N)[C@@H](OC2OC(CN)=CCC2N)[C@H](O)[C@H]1O[C@H]1OC[C@](C)(O)[C@H](NC)[C@H]1O` (stereo not given in full), the “activation” value was 3.1%.
With `CC1=NN(c2cc(S(=O)(=O)O)ccc2Cl)C(=O)C1N=Nc1ccccc1` (stereo not given) the “activation” value was -1.48%.
In the case of `CN(C)[C@@H]1C(=O)C(C(=O)NCN2CCCC2)=C(O)[C@@]2(O)C(=O)C3=C(O)c4c(O)cccc4[C@@](C)(O)C3C[C@@H]12` (stereo not given in full), the Potency is reported as “inactive”.
For `CO[C@@]1(NC(=O)CSC[C@@H](N)C(=O)O)C(=O)N2C(C(=O)O)=C(CSc3nnnn3C)CS[C@@H]21`, the “activation” value was -3.25%.
With `COc1cc2c(cc1OC)-c1cc3ccc(OC)c(OC)c3c[n+]1CC2` the “activation” value was 4.66% [at 95.1 µM].
With `CC(C)C(=O)OC(=O)C(C)C` the “activation” value was 2.45%.
In the case of `CCN(CC#N)c1cccc(C)c1`, the “activation” value is reported as -0.282%.
With `CN1CC(=O)N/C1=N/C(=O)Nc1cccc(Cl)c1` the Potency was “inactive”.
With `C=CC(C)(CCC=C(C)C)OC(=O)CC` (stereo not given) the “activation” value was 0.564%.
For `COc1cc(C(=O)OC(COCCC(C)C)CN2CCOCC2)cc(OC)c1OC` (stereo not given), the “activation” value was -3.02%.
